Data from PubChem BioAssay AID651742 (Broad Institute, 2012).
Hit rate of the full screen: of about 5,600 compounds, about 780 (14%) were called active. Another 3% or so got no clear call; they are omitted. These entries were drawn from the full list. Unmarked numbers belong to inactive results.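 How the source made its calls: active means mean signal decrease across replicates above about 35% based on untreated-well scatter, with enough replicates individually passing (limit read from the data); inconclusive means no rule stated though some were filed; inactive means the rest.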

Assay: cytotoxicity in mouse NIH/3T3 fibroblasts, confirmation, cytotoxicity control for T. cruzi proliferation inhibitor project, cell-based, cherry-pick, single point (AID 651742);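 further: 0% = median of neutral control wells and 100% = median of positive control wells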
Conditions: NIH/3T3 viability, CellTiter-Glo ATP luminescence, 90 h; at 8.35 µM; stronger effect = higher value

Structure (SMILES)	cytotoxicity (signal decrease)
O=S(=O)(Cc1ccccc1)N1CCCCN2[C@@H](CO)[C@H](c3ccc(-c4ccccc4)cc3)[C@@H]2C1	41.5% (active)
C[C@@H]1CCCCO[C@H](CN(C)S(=O)(=O)c2ccc(F)cc2)[C@H](C)CN([C@@H](C)CO)C(=O)c2cc(NS(=O)(=O)c3ccccc3)ccc2O1	-7.76%
OC[C@@H]1Nc2ccc(-c3cccc(F)c3)cc2[C@H]2[C@@H]1CCN2Cc1ccncc1	9.48%
C[C@H](CO)N1C[C@H](C)[C@H](CN(C)Cc2ccc(-c3ccccc3)cc2)Oc2ccc(NC(=O)Nc3ccc(F)cc3)cc2CC1=O	43.5% (active)
COc1ccc(S(=O)(=O)Nc2ccc3c(c2)C(=O)N([C@H](C)CO)C[C@H](C)[C@H](CN(C)Cc2ccc(C(F)(F)F)cc2)O3)cc1	29%
CC(C)(C)[S@@](=O)N1Cc2cc(C(=O)NCc3ccc4c(c3)OCO4)nc(-c3cccc(-c4ccccc4)c3)c2[C@H]1CCO	24%
C[C@@H]1CCCCO[C@H](CN(C)Cc2ccc(Cl)c(Cl)c2)[C@H](C)CN([C@@H](C)CO)C(=O)c2cc(NC(=O)C3CCCCC3)ccc2O1	12.1%
COc1ccc(S(=O)(=O)N2CCCCN3[C@H](CO)[C@@H](c4ccc(C#CC(C)C)cc4)[C@H]3C2)cc1	27.6%
C[C@@H]1CN([C@@H](C)CO)S(=O)(=O)c2ccc(C#Cc3ccc(F)cc3)cc2O[C@H]1CN(C)S(C)(=O)=O	25.6%
O=C(Nc1cc(Cl)cc(Cl)c1)N[C@H]1CC[C@@H](CCNS(=O)(=O)c2cccc(F)c2)O[C@H]1CO	2.47%
C[C@@H]1CN([C@@H](C)CO)C(=O)Cc2cc(NC(=O)C3CCCCC3)ccc2O[C@@H]1CN(C)Cc1ccc(C(=O)Nc2ccccc2N)cc1	37.8% (active)
Cc1ccc(-c2ccc3c(c2)O[C@H](CN(C)C)[C@@H](C)CN([C@H](C)CO)S3(=O)=O)cc1	-0.56%
N#C[C@@H]1[C@@H](c2ccc(/C=C/c3ccccc3)cc2)[C@@H](CO)N1C(=O)C1CC1	23.9%
CC(=O)N1[C@H](CNC(=O)C2CC2)[C@@H](c2ccc(-c3cccc(F)c3)cc2)[C@@H]1CO	3.63%
COc1ccc(S(=O)(=O)N2CCCCN3[C@H](C2)[C@H](c2ccc(C#CCC(C)C)cc2)[C@@H]3CO)cc1	20.8%
C[C@@H]1CN([C@H](C)CO)C(=O)c2cc(NC(=O)Nc3ccc(F)cc3)ccc2O[C@@H](C)CCCCO[C@H]1CN(C)Cc1ccc(Cl)c(Cl)c1	40.8% (active)
COCC(=O)N1CC[C@@H]2[C@@H](CO)Nc3ccc(-c4cccc(C#N)c4)cc3[C@@H]21	2.33%
Cc1ccccc1-c1ccc([C@H]2[C@H]3CN(S(=O)(=O)c4ccc(F)cc4)CCCCN3[C@H]2CO)cc1	12%
